The values that follow come from PubChem BioAssay (NCI).

Test systems include SK-MEL-2 melanoma; EKVX NSCLC; SN12C renal; UO-31 renal; TK-10 renal; ACHN renal; CAKI-1 renal; A498 renal; CCRF-CEM leukemia; MOLT-4 leukemia; SR leukemia; OVCAR-8 ovarian; OVCAR-5 ovarian; OVCAR-4 ovarian; SK-OV-3 ovarian; IGROV1 ovarian; OVCAR-3 ovarian; HS 578T breast; NCI/ADR-RES ovarian.
Holding throughout (test): NCI-60 one-dose screen, 48 h (100 = growth as untreated, 0 = no growth, -100 = all killed)
Conditions in all cases: 10 µM unless noted

This is part of a sample that, as a whole, favours compounds with a hit. Of some 83,000 tested, about 20% had one in any assay.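 A percent growth of 40 corresponds to 60% growth inhibition; 0 means no net growth; -100 means all cells died. Active threshold: below 10.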 A number with no mark means an inactive call. Activity calls are given as the source filed them.

In the case of `CN(C)CCNc1nc2ccccc2c2c(=O)c3cc(F)ccc3sc12`, the growth in the assay with SK-MEL-2 melanoma is 87.3%; with EKVX NSCLC, 67.7%; in the assay with SN12C renal, 50.8%; with UO-31 renal it was 25.2%; with TK-10 renal, 55.4%; with ACHN renal, 21.4%. Also, the growth with CAKI-1 renal was 14%; with A498 renal it was 17.6%; in the assay on CCRF-CEM leukemia it was 24.4%; in the assay on MOLT-4 leukemia it was -3.39% (active); in the assay with SR leukemia, -23.5% (active); in the assay with OVCAR-8 ovarian, 40.2%. Besides, the growth in the assay with OVCAR-5 ovarian was 76.9%; in the assay with OVCAR-4 ovarian, 29.9%; in the assay on SK-OV-3 ovarian it was 77.1%; in the assay on IGROV1 ovarian, 49%; with OVCAR-3 ovarian it was 38.1%; in the assay with HS 578T breast it was 47.8%. For the same compound, in the assay on NCI/ADR-RES ovarian, the growth is 38.3%.

As for `Cc1ccc2sc3c(NCCN)nc4ccccc4c3c(=O)c2c1`, the growth in the assay with SK-MEL-2 melanoma was 105%; with EKVX NSCLC, 88%; in the assay on SN12C renal it was 69.3%; in the assay on UO-31 renal, 50.6%; in the assay on TK-10 renal it was 96.2%; with ACHN renal, 66.4%. Besides, the growth in the assay on CAKI-1 renal is 42.7%; in the assay with A498 renal it was 61.6%; in the assay with CCRF-CEM leukemia, 32.8%; with MOLT-4 leukemia, 49%; in the assay on SR leukemia, -13.4% (active); in the assay with OVCAR-8 ovarian, 80.1%. The growth with OVCAR-5 ovarian was 97%; with OVCAR-4 ovarian, 67%; with SK-OV-3 ovarian it was 88.4%; in the assay on IGROV1 ovarian, 72.4%; in the assay with OVCAR-3 ovarian, 63%; in the assay with HS 578T breast, 85%. In addition, the growth in the assay on NCI/ADR-RES ovarian was 80.5%.

Regarding `CNC(C)[C@H]1CCC2C3CCC4C[C@@H](N(C)C(=O)c5ccccc5)CC[C@]4(C)C3CC[C@@]21C` (stereo not given in full), the growth was 38.7% with SK-MEL-2 melanoma; 24.5% in the assay on EKVX NSCLC; 34.6% in the assay with SN12C renal; -9.71% (active) with UO-31 renal; 65.4% in the assay with TK-10 renal; 46.9% in the assay with ACHN renal. Besides, the growth in the assay with CAKI-1 renal is 58.2%; with A498 renal it was 57.3%; with CCRF-CEM leukemia, 21.7%; in the assay on MOLT-4 leukemia it was 16.5%; with SR leukemia, 34.5%; in the assay on OVCAR-8 ovarian, 47.5%. In addition, the growth in the assay with OVCAR-5 ovarian is 81.6%; with OVCAR-4 ovarian it was -5.3% (active); in the assay on SK-OV-3 ovarian it was 67%; with IGROV1 ovarian, 22.8%; in the assay on OVCAR-3 ovarian it was 9.46% (active); in the assay on HS 578T breast, 38.7%. Moreover, the growth in the assay on NCI/ADR-RES ovarian is 42.4%.

As for `CC/C=C\C[C@@H](O)C/C=C1/C(=O)C=C[C@H]1C/C=C\CCCC(=O)OC`, the growth is 77.9% in the assay on SK-MEL-2 melanoma; 88.2% in the assay with EKVX NSCLC; -29.5% (active) with SN12C renal; 16.9% with UO-31 renal; 31.1% in the assay on TK-10 renal; 26.8% in the assay on ACHN renal. Moreover, the growth was 17.9% in the assay on CAKI-1 renal; 97.4% in the assay on A498 renal; -9.05% (active) in the assay with CCRF-CEM leukemia; -4.62% (active) in the assay on MOLT-4 leukemia; -17.5% (active) in the assay on SR leukemia; -6.75% (active) in the assay with OVCAR-8 ovarian. The growth was 54.1% with OVCAR-5 ovarian; 44.9% in the assay with OVCAR-4 ovarian; 99.3% in the assay with SK-OV-3 ovarian; -2.32% (active) in the assay on OVCAR-3 ovarian; 21% in the assay on HS 578T breast; 10.6% with NCI/ADR-RES ovarian.

`CCCCC[C@H](O)C/C=C1/C(=O)C=C[C@@H]1C/C=C\CCCC(=O)OC`: the growth with SK-MEL-2 melanoma was 89.2%; in the assay with EKVX NSCLC, 103%; in the assay with SN12C renal it was 11.5%; in the assay on UO-31 renal, 81.5%; with TK-10 renal, 82.3%; in the assay on ACHN renal it was 75.9%. Moreover, the growth in the assay with CAKI-1 renal was 60.5%; in the assay with A498 renal, 97.5%; in the assay with CCRF-CEM leukemia, 2.62% (active); with MOLT-4 leukemia, 20.2%; in the assay with SR leukemia, 0.159% (active); in the assay with OVCAR-8 ovarian, 13.8%. The growth was 129% with OVCAR-5 ovarian; 83.9% in the assay with OVCAR-4 ovarian; 118% in the assay with SK-OV-3 ovarian; 11.6% in the assay with OVCAR-3 ovarian; 88% with HS 578T breast; 18.7% with NCI/ADR-RES ovarian.

Turning to `c1ccc2c(c1)Nc1ccncc1S2`, the growth with SK-MEL-2 melanoma is 119%; in the assay on EKVX NSCLC it was 73.1%; in the assay with SN12C renal, 97.6%; with UO-31 renal, 78.5%; with TK-10 renal, 109%; in the assay with ACHN renal it was 94.2%. Further, the growth in the assay with CAKI-1 renal is 61.2%; in the assay on A498 renal, 80.7%; with CCRF-CEM leukemia it was 117%; with MOLT-4 leukemia, 142%; in the assay on SR leukemia, 200%; with OVCAR-8 ovarian, 101%. For the same compound, the growth is 89.5% in the assay with OVCAR-5 ovarian; 93.1% in the assay with OVCAR-4 ovarian; 112% in the assay on SK-OV-3 ovarian; 99.4% in the assay with IGROV1 ovarian; 119% in the assay on OVCAR-3 ovarian; 102% with HS 578T breast. In the assay on NCI/ADR-RES ovarian, the growth was 107%.

For `COc1ccccc1/C=C1\Oc2cc(OCCN3CCC(Cc4ccccc4)CC3)ccc2C1=O`, the growth in the assay with SK-MEL-2 melanoma is 116%; in the assay with EKVX NSCLC, 86%; with SN12C renal, 88.8%; in the assay on UO-31 renal, 65.5%; in the assay with TK-10 renal, 94.5%; in the assay with ACHN renal it was 105%. In addition, the growth is 82.5% in the assay with CAKI-1 renal; 47.7% in the assay on A498 renal; 70.7% in the assay on CCRF-CEM leukemia; 72.2% in the assay on MOLT-4 leukemia; 5.96% (active) with SR leukemia; 81.2% in the assay with OVCAR-8 ovarian. Besides, the growth in the assay on OVCAR-5 ovarian is 89.3%; in the assay with OVCAR-4 ovarian, 93.2%; in the assay on SK-OV-3 ovarian, 106%; in the assay with IGROV1 ovarian, 82.6%; with OVCAR-3 ovarian it was 98%; in the assay on HS 578T breast, 82.8%. In addition, the growth in the assay on NCI/ADR-RES ovarian was 89.2%.

In the case of `Cc1nn(-c2ccccc2)c(-n2ccnc2)c1/C=N/Nc1nc(-c2ccc(F)cc2)cs1`, the growth is 98.1% with SK-MEL-2 melanoma; 49.5% with EKVX NSCLC; 80.3% with SN12C renal; 51.2% in the assay on UO-31 renal; 98.3% with TK-10 renal; 78.9% in the assay with ACHN renal. The growth in the assay with CAKI-1 renal was 80%; in the assay with A498 renal, 71.8%; with CCRF-CEM leukemia, 70.1%; in the assay with MOLT-4 leukemia, 48.3%; in the assay with SR leukemia it was 49%; in the assay with OVCAR-8 ovarian, 76.1%. Besides, the growth is 105% in the assay on OVCAR-5 ovarian; 56% in the assay on OVCAR-4 ovarian; 81.4% in the assay on SK-OV-3 ovarian; 87.4% in the assay with IGROV1 ovarian; 84.8% with OVCAR-3 ovarian; 82.9% in the assay on HS 578T breast. For the same compound, in the assay with NCI/ADR-RES ovarian, the growth is 79.2%.
